Consider eight compounds from PubChem BioAssay (NCI).

About 83,000 compounds went through this panel and 20% of them were active in at least one assay; those are over-represented in the sample as a whole.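 48-hour exposure, single concentration, 96-well plates; percent growth endpoint where 0 means no net growth. Active: below 10.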 A number with no mark means an inactive call. The source made the active and inactive calls.

What all share (assay): NCI-60 one-dose screen, 48 h (100 = growth as untreated, 0 = no growth, -100 = all killed)
In one test the test system is NCI-H23 lung. Conditions: 10 µM unless noted.
For a further test, the system named is NCI-H226 lung. As to conditions: 10 µM unless noted.
The next test relates to NCI-H322M lung. As to conditions: 10 µM unless noted.
A further test relates to HOP-62 NSCLC. As to conditions: 10 µM unless noted.
Another test deals with NCI-H460 lung. As to conditions: 10 µM unless noted.
The next test relates to HOP-92 NSCLC. Conditions: 10 µM unless noted.
The next test deals with NCI-H522 lung. As to conditions: 10 µM unless noted.
The next test relates to A549/ATCC NSCLC. Conditions: 10 µM unless noted.
For a further test, the system named is 786-0 renal. Conditions: 10 µM unless noted.
A further test relates to COLO 205 colon. As to conditions: 10 µM unless noted.
The test system of another test is DU-145 prostate. As to conditions: 10 µM unless noted.
In a further test the test system is K-562 leukemia. As to conditions: 10 µM unless noted.
Another test concerns MALME-3M melanoma. As to conditions: 10 µM unless noted.
A further test concerns MDA-MB-231 breast. As to conditions: 10 µM unless noted.
The subject of another test is RXF 393 renal. As to conditions: 10 µM unless noted.
In another test the test system is SF-268 CNS. As to conditions: 10 µM unless noted.
In a further test the test system is SF-295 CNS. Conditions: 10 µM unless noted.
The test system of the next test is SF-539 CNS. As to conditions: 10 µM unless noted.
The next test has as its system UACC-257 melanoma. As to conditions: 10 µM.
In a further test the test system is M14 melanoma. Conditions: 10 µM unless noted.

In the case of `O=S(=O)(Nc1ccc2c(c1)OC(F)(F)O2)c1ccc(-c2cnc(C3CC3)o2)cc1`, the growth in the test on NCI-H23 lung is 55.2%; with NCI-H226 lung it was 60.8%; in the test with NCI-H322M lung, 83.3%; in the test with HOP-62 NSCLC, 35.9%; with NCI-H460 lung it was 17.3%; in the test with HOP-92 NSCLC it was 66.7%. Also, the growth is 43.2% in the test on NCI-H522 lung; 47.7% in the test on A549/ATCC NSCLC; 47.2% with 786-0 renal; 47.4% with COLO 205 colon; 68.6% in the test on DU-145 prostate; 9.69% (active) in the test on K-562 leukemia. Moreover, the growth in the test on MALME-3M melanoma is 50.2%; in the test on MDA-MB-231 breast it was 48.1%; in the test with RXF 393 renal, 49.5%; with SF-268 CNS, 60.6%; in the test on SF-295 CNS it was 22.6%; with SF-539 CNS, 37.8%. Also, the growth is 58.9% with UACC-257 melanoma and 25.4% in the test on M14 melanoma.
With `C#C[C@]1(O)CC[C@H]2[C@@H]3CC=C4c5sc(-c6ccccn6)nc5CC[C@]4(C)[C@H]3CC[C@@]21C`, the growth in the test on NCI-H23 lung was 81.2%; in the test with NCI-H226 lung, 94.4%; in the test with NCI-H322M lung, 90.6%; in the test with HOP-62 NSCLC it was 77.5%; in the test on NCI-H460 lung, 75.9%; in the test with HOP-92 NSCLC, 110%. The growth in the test with NCI-H522 lung is 91.6%; in the test on A549/ATCC NSCLC it was 85.7%; in the test on 786-0 renal it was 24.5%; with COLO 205 colon it was 90.9%; in the test on DU-145 prostate it was 90.2%; with K-562 leukemia, 31.9%. The growth with MALME-3M melanoma is 81.9%; with MDA-MB-231 breast it was 78.6%; with RXF 393 renal it was -34.4% (active); in the test with SF-268 CNS, 82.4%; with SF-295 CNS, -37.3% (active); with SF-539 CNS, 30.9%. For the same compound, the results for the growth with UACC-257 melanoma and in the test on M14 melanoma were 70.5% and 74.8%, respectively.
Turning to `O=c1c2ccccc2nc(COc2ccccc2)n1/N=C/C=C/c1ccccc1`, the growth with NCI-H23 lung was 95.9%; in the test with NCI-H226 lung, 98.1%; with NCI-H322M lung, 93%; in the test with HOP-62 NSCLC, 98.6%; with NCI-H460 lung it was 99.1%; with HOP-92 NSCLC it was 102%. Moreover, the growth in the test on NCI-H522 lung was 81.4%; in the test with A549/ATCC NSCLC it was 100%; in the test with 786-0 renal, 100%; with COLO 205 colon it was 113%; in the test on DU-145 prostate, 104%; in the test on K-562 leukemia it was 109%. The growth is 96.9% in the test on MALME-3M melanoma; 93.4% in the test with MDA-MB-231 breast; 101% in the test with RXF 393 renal; 97.5% in the test with SF-268 CNS; 102% in the test on SF-295 CNS; 100% with SF-539 CNS. For the same compound, the growth with UACC-257 melanoma was 95.3%; in the test with M14 melanoma, 97.8%.
In the case of `O=C(Nc1cc(Cl)cc(Cl)c1)Nc1ccc2oc(=O)ccc2c1`, the growth was -6.33% (active) with NCI-H23 lung; 32.7% with NCI-H226 lung; 21.9% in the test on NCI-H322M lung; 40.5% with HOP-62 NSCLC; 1.17% (active) with NCI-H460 lung; -26.6% (active) with HOP-92 NSCLC. Further, the growth in the test on NCI-H522 lung was 6.05% (active); in the test on A549/ATCC NSCLC, 16.2%; in the test on 786-0 renal it was 23.9%; in the test on COLO 205 colon, -10.9% (active); in the test with DU-145 prostate, 17%; in the test on K-562 leukemia, 15.4%. Also, the growth was 0.228% (active) in the test with MALME-3M melanoma; 24.6% in the test on MDA-MB-231 breast; 47.7% with RXF 393 renal; 24.8% in the test with SF-268 CNS; 3.51% (active) in the test with SF-295 CNS; 22.5% in the test with SF-539 CNS. Moreover, the growth in the test on UACC-257 melanoma was 23.4%; in the test with M14 melanoma, 32.5%.
`CC(c1ccccc1)N1C(=O)/C(=C/c2csc(C#N)n2)SC1=S` (stereo not given): the growth is 101% in the test on NCI-H23 lung; 97% with NCI-H226 lung; 99.8% with NCI-H322M lung; 103% in the test on HOP-62 NSCLC; 106% in the test on NCI-H460 lung; 85.5% in the test on HOP-92 NSCLC. Also, the growth in the test on NCI-H522 lung was 75.4%; in the test with A549/ATCC NSCLC it was 95.8%; with 786-0 renal, 91%; with COLO 205 colon, 91.8%; in the test on DU-145 prostate it was 87.7%; in the test with K-562 leukemia it was 40.8%. The growth was 82.4% with MALME-3M melanoma; 90.1% with MDA-MB-231 breast; 90.1% in the test on RXF 393 renal; 101% in the test with SF-268 CNS; 103% in the test on SF-295 CNS; 93.4% with SF-539 CNS. Also, the growth with UACC-257 melanoma is 81.7%; with M14 melanoma it was 78.4%.
Regarding `CC(=O)C1=NN(c2ccc(Cl)cc2)C(=O)CN1C`, the growth was 94.9% in the test with NCI-H23 lung; 105% in the test with NCI-H226 lung; 101% in the test on NCI-H322M lung; 103% in the test with HOP-62 NSCLC; 108% with NCI-H460 lung; 107% in the test with HOP-92 NSCLC. The growth is 95.6% with NCI-H522 lung; 96.2% in the test on A549/ATCC NSCLC; 91.2% in the test on 786-0 renal; 106% in the test on COLO 205 colon; 107% in the test with DU-145 prostate; 114% with K-562 leukemia. For the same compound, the growth was 107% with MALME-3M melanoma; 105% in the test with MDA-MB-231 breast; 121% with RXF 393 renal; 108% in the test with SF-268 CNS; 95.5% in the test on SF-295 CNS; 97.8% in the test on SF-539 CNS. Also, the growth in the test with UACC-257 melanoma and with M14 melanoma was 101% throughout.
Turning to `O=C(Nc1cc(F)cc2cccnc12)c1cnc(N2CCOCC2)cn1`, the growth in the test on NCI-H23 lung is 59.2%; in the test with NCI-H226 lung it was 80.7%; in the test on NCI-H322M lung it was 92%; with HOP-62 NSCLC it was 87.3%; in the test on NCI-H460 lung, 98.9%; in the test with HOP-92 NSCLC, 83.7%. The growth in the test on NCI-H522 lung is 15.2%; in the test on A549/ATCC NSCLC, 95.3%; in the test on 786-0 renal, 65.7%; with COLO 205 colon, 18.1%; in the test with DU-145 prostate, 68.5%; in the test on K-562 leukemia, 22.7%. For the same compound, the growth in the test on MALME-3M melanoma is 53.6%; in the test with MDA-MB-231 breast, 54.7%; with RXF 393 renal it was 59.8%; in the test on SF-268 CNS it was 94.3%; with SF-295 CNS, 97.4%; in the test on SF-539 CNS it was 87.6%. In addition, the growth in the test on UACC-257 melanoma was 30.6%; with M14 melanoma, 70.6%.
With `O=C1Nc2cc(OC(F)(F)F)ccc2Oc2ccc(-c3ccnc(N4CC[C@H](O)C4)c3)cc21`, the growth is 27.6% with NCI-H23 lung; -8.84% (active) with NCI-H226 lung; 55.1% in the test with NCI-H322M lung; 25.3% in the test on HOP-62 NSCLC; -47.1% (active) with NCI-H460 lung; 45.7% with HOP-92 NSCLC. In addition, the growth in the test with NCI-H522 lung is -28% (active); with A549/ATCC NSCLC it was 0.655% (active); in the test with 786-0 renal, 6.88% (active); in the test on COLO 205 colon, -42% (active); in the test with DU-145 prostate, -39.1% (active); in the test with K-562 leukemia, 5.41% (active). In addition, the growth in the test with MALME-3M melanoma is 39.4%; with MDA-MB-231 breast it was 17.2%; in the test with RXF 393 renal, -10% (active); in the test on SF-268 CNS, 19.1%; in the test with SF-295 CNS it was 3.93% (active); with SF-539 CNS it was -28.7% (active). The growth in the test on UACC-257 melanoma is 72%; in the test on M14 melanoma it was -1.7% (active).
